# Assay results as given in PubChem BioAssay (EPA / NIEHS).
# Activity calls are given as the source filed them. The calls were made as follows: active = hit-call score of the fitted dose curve at least 0.9, where 1 is the maximum; inactive = score below 0.9.
# Read-out: TIMP metallopeptidase inhibitor 1 (TIMP1), TIMP1 (gene 7076)
# Assay: BSK_hDFCGF_TIMP1: BioMAP Diversity Plus: hDFCGF Assay for TIMP metallopeptidase inhibitor 1 (TIMP1) Biomarker Activity (AID 2283062)
# Conditions: primary human foreskin fibroblasts; actives raise or lower the signal
# Experimental: BSK_hDFCGF is a cell-based, multiplexed-readout assay that uses foreskin fibroblast, a human skin primary cell, with measurements taken at 24 hours after chemical dosing in a 96-well plate.BSK_hDFCGF_TIMP1 is an assay component measured in the BSK_hDFCGF assay. It measures TIMP-1 antibody related to regulation of gene expression using ELISA technology.Data from the assay component BSK_hDFCGF_TIMP1 was analyzed into 1 assay endpoint. This assay endpoint, BSK_hDFCGF_TIMP1, was analyzed with bidirectional fitting relative to DMSO as the negative control and baseline of activity. Using a type of binding reporter, gain or loss-of-signal activity can be used to understand changes in the signaling as they relate to the gene TIMP1. Furthermore, this assay endpoint can be referred to as a primary readout, because this assay has produced multiple assay endpoints where this one serves a signaling function. To generalize the intended target to other relatable targets, this assay endpoint is annotated to the protease inhibitor intended target family, where the subfamily is metalloproteinase inhibitor.
# The levels of cell surface (or secreted, indicated by the prefix "s") biomarker endpoints were measured by ELISA. Overt cytotoxicity to cells in confluent adherent cultures (all systems other than the BT system) was assessed by measuring total protein levels using sulforhodamine B (SRB) staining in parallel cultures at the time of biomarker measurements, indicated as SRB endpoints. For proliferation assays for adherent cell types, individual cell types are cultured at sub-confluence and relative cell numbers quantified by SRB staining at time points optimized for each system (48 h: 3C and CASM3C systems; 72 h: BT and HDF3CGF systems; 96 h: SAg system). SRB was performed by staining cells with 0.1% SRB after fixation with 10% TCA and reading wells at 560 nm.Viability and proliferation of PBMC (T cells) was quantified by Alamar Blue reduction for the SAg and BT systems. For PBMC viability (referred to as PBMC Cytotoxicity within the assay endpoint names), cells were plated (75,000/well in a 96-well plate) and then chemical samples added for 1 h before addition of activators, SEB and TSST-1 (20 ng/mL final concentration each). Cells were incubated for 90 h. Then, Alamar Blue (20 uL/well) (Invitrogen, Cat DAL1100) was added for 6 h, and the plates were read with a fluorescence microplate reader at 546/580 nm (excitation/emission). For PBMC proliferation, cells were plated and activated as above but incubated for only 16 h prior to addition of Alamar Blue. Plates were read after 6 h.
SMILES,outcome,AC50
COCCOCCOCCOC,inactive,
CC(=O)c1ccc2c(c1)[C@H](NC(=O)c1ccc(F)cc1)[C@@H](O)C(C)(C)O2,inactive,
CC[C@H](C)C(=O)O[C@H]1C[C@@H](C)C=C2C=C[C@H](C)[C@H](CC[C@@H]3C[C@@H](O)CC(=O)O3)[C@H]21,,29.9 µM (active)
COc1ccc(-n2nc(C(F)F)cc2-c2ccc(S(C)=O)cc2)cc1 (stereo not given),inactive,
CC[C@H]1CC[C@H](NCc2cc3c(cc2OC)[C@H]2C[C@H]2C(=O)N3C)[C@H](c2ccccc2)N1,inactive,
CN(C)c1ccc(Cc2ccc(N(C)C)cc2)cc1,inactive,
CCCCC(CC)COC(=O)CCCCCCCCC(=O)OCC(CC)CCCC (stereo not given),inactive,
C[C@](N)(Cc1ccc(O)c(O)c1)C(=O)O,inactive,
Clc1nc(Cl)c(Cl)c(Cl)c1Cl,inactive,
C=CC(=C)CCC=C(C)C,inactive,
CN(C)c1ccc(N=NS(=O)(=O)O)cc1,inactive,
CC1=CC(=O)CC(C)(C)C1,inactive,
O=C(OC[C@H]1O[C@@H](OC(=O)c2cc(O)c(O)c(OC(=O)c3cc(O)c(O)c(O)c3)c2)[C@H](OC(=O)c2cc(O)c(O)c(OC(=O)c3cc(O)c(O)c(O)c3)c2)[C@@H](OC(=O)c2cc(O)c(O)c(OC(=O)c3cc(O)c(O)c(O)c3)c2)[C@@H]1OC(=O)c1cc(O)c(O)c(OC(=O)c2cc(O)c(O)c(O)c2)c1)c1cc(O)c(O)c(OC(=O)c2cc(O)c(O)c(O)c2)c1,inactive,
CC(C)c1cccc(C(C)C)c1N1C(=O)c2ccc(O)cc2C1=O,,5.39 µM (active)
O=C1CCC(N2C(=O)c3ccccc3C2=O)C(=O)N1 (stereo not given),inactive,
CC(O)CN(CCN(CC(C)O)CC(C)O)CC(C)O (stereo not given),inactive,
CCCC(=O)OCC,inactive,
COC(=O)c1c(Cl)c(Cl)c(C(=O)OC)c(Cl)c1Cl,inactive,
Cn1c(=O)c2c(ncn2C)n(C)c1=O,inactive,
CC/C(=C\C(=N/O)C(N)=O)C(C)[N+](=O)[O-] (stereo not given),inactive,

SMILES,outcome,AC50
CCCCC(CC)COC(=O)c1ccc(C(=O)OCC(CC)CCCC)cc1 (stereo not given),inactive,
CCCCCCCCCCCCCCCO,inactive,
CC1(C)C(=O)N(Br)C(=O)N1Br,inactive,
O=c1n(CC2CO2)c(=O)n(CC2CO2)c(=O)n1CC1CO1 (stereo not given),inactive,
On1ccccc1=S,,1.4 µM (active)
CCCN(C1CCN(C(=O)C2CCNCC2)CC1)[C@@H]1CCc2ccc(OC)cc2C1,inactive,
Cc1ccc(N)cc1O,inactive,
COC(=O)CC(=O)OC,inactive,
Cn1c(=O)cc(Oc2ccc(F)cc2F)c2cnc(NCC(C)(C)O)nc21,inactive,
CCCCCCCCO,inactive,
O=C1CCCCCN1,inactive,
Nc1nc2ncc(CNc3ccc(C(=O)N[C@@H](CCC(=O)O)C(=O)O)cc3)nc2c(=O)[nH]1,inactive,
CC(C)CC(C)(O)C#CC(C)(O)CC(C)C (stereo not given),inactive,
CCOCCO,inactive,
CCOC(=O)c1ccc(C2CCC(NC[C@H](O)COc3ccc(O)c(NS(C)(=O)=O)c3)CC2)cc1 (stereo not given in full),,13.4 µM (active)
COC(=O)c1ccccc1O,inactive,
COc1ccc2sc(C(=O)Nc3nnn[nH]3)c(OC(C)C)c2c1,,7.77 µM (active)
CCOCCOCCOCCO,inactive,
O=C(O)c1cc(N=Nc2ccc(S(=O)(=O)Nc3ccccn3)cc2)ccc1O,inactive,
C1=CCCC=CCCC=CCC1,inactive,
